Each structure is given as a SMILES string. Values joined by “and” are separate entries in the source; they are usually repeats but may differ in a detail not shown here. Equal entries are not always repeated. Structures can show the parent of a compound that is named as a salt.
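Note: Hoechst-stained nuclei counted by automated confocal imaging of four fields per well in 384-well plates, with the robust Z-score based on the per-plate DMSO median and robust SD.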

The assay concerns HeLa. The assay is described as follows: nuclear count per well, robust Z-score vs DMSO; higher = more cells (less toxicity). As to conditions: 10 µM; 6 h.
For `Cc1nnc(C(C)C)n1C1C[C@H]2CC[C@@H](C1)N2CC[C@H](NC(=O)C1CCC(F)(F)CC1)c1ccccc1` (stereo in doubt) [Maraviroc], the “nuclear count per well” value turned out to be 0.433.

Take `CC(=O)[C@H]1[C@H](C#N)C[C@H]2[C@@H]3CC=C4C[C@@H](O)CC[C@]4(C)[C@H]3CC[C@@]21C`: the “nuclear count per well” value was -0.236.

For `CNCCC=C1c2ccccc2CCc2ccccc21`, the “nuclear count per well” value came out at 0.249.

On to `COC(=O)C[C@H](NC(=O)[C@H](C)NC(=O)[C@@H](NC(=O)OCc1ccccc1)C(C)C)C(=O)CF`, for which the “nuclear count per well” value was 0.576 and 0.906.

For `O=c1oc2ccccc2c(O)c1Cc1c(O)c2ccccc2oc1=O` [Dicumarol], the “nuclear count per well” value turned out to be 0.274.

In the case of `CC/C(=C(/CC)c1ccc(O)cc1)c1ccc(O)cc1` [Diethylstilbestrol], the “nuclear count per well” value is -0.178.

Turning to `CO[C@H]1/C=C/O[C@@]2(C)Oc3c(C)c(O)c4c(O)c(c(/C=N/N5CCN(C6CCCC6)CC5)c(O)c4c3C2=O)NC(=O)/C(C)=C\C=C\[C@H](C)[C@H](O)[C@@H](C)[C@@H](O)[C@@H](C)[C@H](OC(C)=O)[C@@H]1C` [Rifapentine], the “nuclear count per well” value is -0.199.

Consider `OC(Cn1cncn1)(Cn1cncn1)c1ccc(F)cc1F` [Fluconazole], for which the “nuclear count per well” value was -0.299.

As for `CC(=O)OCOC(c1ccc2ccccc2c1)P(=O)(OCOC(C)=O)OCOC(C)=O` (stereo not given), the “nuclear count per well” value was -4.1.

In the case of `C[N+]1(C)[C@@H]2CC[C@H]1C[C@@H](OC(=O)C(O)c1ccccc1)C2` (stereo not given in full) [Homatropine Methylbromide], the “nuclear count per well” value is -0.998.

Regarding `CCCCCC[C@@H]([C@@H](C)O)n1cnc2c(N)ncnc21` (racemic), the “nuclear count per well” value came out at 1.36.

Regarding `O=C(CCCCCCC(=O)Nc1ccccc1)NO` [Vorinostat], the “nuclear count per well” value was -0.818.

On to `COc1ccc2cc(CCC(C)=O)ccc2c1` [Nabumetone], for which the “nuclear count per well” value was found to be 0.192.

Turning to `Cc1nc(Nc2ncc(C(=O)Nc3c(C)cccc3Cl)s2)cc(N2CCN(CCO)CC2)n1` [Dasatinib], the “nuclear count per well” value was -1.63.

For the molecule `CN(C)CCC(c1ccc(Cl)cc1)c1ccccn1` (stereo not given) [Chlorpheniramine Maleate], the “nuclear count per well” value was 0.425.

For `c1ccc2c(Cc3c[nH]c4ccccc34)c[nH]c2c1` [Diidolylmethane], the “nuclear count per well” value is -0.0575.

For the molecule `C[N+](C)(C)CCOC(N)=O` [Carbachol (Carbamylcholine ) Chloride], the “nuclear count per well” value was -0.166.

For `C=CC[C@@H]1/C=C(\C)C[C@H](C)C[C@H](OC)[C@H]2O[C@@](O)(C(=O)C(=O)N3CCCC[C@H]3C(=O)O[C@H](/C(C)=C/[C@@H]3CC[C@@H](O)[C@H](OC)C3)[C@H](C)[C@@H](O)CC1=O)[C@H](C)C[C@@H]2OC`, the “nuclear count per well” value was found to be 0.344.

For the molecule `COc1cc2nc(N3CCN(C(=O)c4ccco4)CC3)nc(N)c2cc1OC` [Prazocin], the “nuclear count per well” value came out at 0.533.

On to `CCCCCCCCCCCCCCCCCCOC[C@H](COP(=O)([O-])OCC[N+](C)(C)C)OC(C)=O`, for which the “nuclear count per well” value was -0.474.

With `CC(C)c1c(C(=O)Nc2ccccc2)c(-c2ccccc2)c(-c2ccc(F)cc2)n1CC[C@@H](O)C[C@@H](O)CC(=O)O` [Atorvastatin Calcium], the “nuclear count per well” value is -1.3.

With `COc1cc2ncnc(Nc3cccc(Cl)c3)c2cc1OC` [Tyrphostin AG 1478], the “nuclear count per well” value is -0.224.

With `Cc1c(C)c2c(c(C)c1O)CCC(C)(COc1ccc(CC3SC(=O)NC3=O)cc1)O2` (stereo not given) [Troglitazone], the “nuclear count per well” value was -0.125.

For `COc1c(N2C[C@@H]3CCCN[C@@H]3C2)c(F)cc2c(=O)c(C(=O)O)cn(C3CC3)c12`, the “nuclear count per well” value was -0.071.

Regarding `C[C@H](N[C@@H](CCc1ccccc1)C(=O)O)C(=O)N1CCC[C@H]1C(=O)O` [Enalaprilat Maleate], the “nuclear count per well” value was -0.807.

Consider `O=Cc1c2[nH]c3ccccc3c2cc2[nH]c3ccccc3c12` [6-Formylindolo [3,2-B] carbazole], for which the “nuclear count per well” value was -0.343.

For `Cc1cccc(Nc2nc(-c3ccncc3)cs2)c1`, the “nuclear count per well” value is -0.258.

As for `CN1CC[C@@H](NC(=O)Nc2ccc(C#N)cc2)C[C@@H]1c1nc2ccccc2[nH]1`, the “nuclear count per well” value was -0.634.

Take `Cc1ccc(NC(=O)c2ccc(CN3CCN(C)CC3)cc2)cc1Nc1nccc(-c2cccnc2)n1` [Imatinib Mesylate]: the “nuclear count per well” value is -1.06.

Regarding `CC1(C)S[C@@H]2[C@H](NC(=O)[C@H](N)c3ccccc3)C(=O)N2[C@H]1C(=O)O` [Ampicillin Trihydrate], the “nuclear count per well” value stood at 0.682.

For the molecule `COc1cc(CNC(=O)CCCCCCC(C)C)ccc1O` [Dihydrocapsaicin], the “nuclear count per well” value amounted to 1.61.

Turning to `CN(C/C=C/c1ccccc1)Cc1cccc2ccccc12`, the “nuclear count per well” value was -0.367.

Take `CCCCN1CCCCC1C(=O)Nc1c(C)cccc1C` (stereo not given): the “nuclear count per well” value is -0.695.

As to `O=C(O)C1(C(=O)O)CCC1.[NH2-].[NH2-].[Pt+2]` [Carboplatin], the “nuclear count per well” value was 0.428.

As to `CO/N=C1\CN(c2nc3c(cc2F)c(=O)c(C(=O)O)cn3C2CC2)CC1CN` (stereo not given) [Gemifloxacin], the “nuclear count per well” value is -0.237.

Take `COc1ccc(C[C@H](N)C(=O)N[C@H]2[C@@H](O)[C@H](n3cnc4c(N(C)C)ncnc43)O[C@@H]2CO)cc1`: the “nuclear count per well” value is -4.89.

With `Clc1ccc(C(Cn2ccnc2)OCc2csc3c(Cl)cccc23)c(Cl)c1` (stereo not given) [Sertaconazole], the “nuclear count per well” value amounted to 0.262.

In the case of `CC(=O)OCC(=O)[C@@]1(O)CC[C@H]2[C@@H]3CCC4=CC(=O)CC[C@]4(C)[C@H]3[C@@H](O)C[C@@]21C` [Hydrocortisone Acetate], the “nuclear count per well” value was found to be 1.42.

Turning to `Nc1cccc2c1CN(C1CCC(=O)NC1=O)C2=O` (stereo not given) [Lenalidomide], the “nuclear count per well” value is -0.365.

For `C[S+]([O-])c1ccc(-c2nc(-c3ccc(F)cc3)c(-c3ccncc3)[nH]2)cc1` (stereo not given), the “nuclear count per well” value was 1.

For the origin of these results see the supplement of paper PMC9844399.
